From article PMC7862700, “An all-to-all approach to the identification of sequence-specific readers for epigenetic DNA modifications on cytosine” come the findings set out here.

What all share (assay): DAPPL (digital affinity profiling via proximity ligation, sequencing); 10 mM Tris-HCl pH 7.5, 50 mM NaCl, 1 mM DTT, 4% glycerol, room temperature, 30 min; GST-TFs on glutathione beads, 16-mer random dsDNA library, 0.1% formaldehyde crosslink after washing; high values mean tight binding
What all share (settings): protein: recombinant; tags: N-terminal GST; dsDNA, one strand shown

One assay addresses ELF1 (Homo sapiens, UniProt P32519 1-619). The essentials:
(§1)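 Binding signal is given per hexamer as its read frequency for a factor divided by its frequency in the tag-only sample. GST-fused human transcription factors were expressed in yeast, captured on glutathione beads, barcoded with DNA and pooled with that sample, then incubated with 200 nmole of a 16-mer random double-stranded DNA library in Tris/NaCl/DTT/glycerol buffer for 30 min at room temperature. The pools were then washed, crosslinked, proximity-ligated, amplified by PCR and sequenced on an Illumina NextSeq500.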

A further assay has as its target T1, SPIC (Homo sapiens, UniProt Q8N5J4 1-248).
T1 sequence: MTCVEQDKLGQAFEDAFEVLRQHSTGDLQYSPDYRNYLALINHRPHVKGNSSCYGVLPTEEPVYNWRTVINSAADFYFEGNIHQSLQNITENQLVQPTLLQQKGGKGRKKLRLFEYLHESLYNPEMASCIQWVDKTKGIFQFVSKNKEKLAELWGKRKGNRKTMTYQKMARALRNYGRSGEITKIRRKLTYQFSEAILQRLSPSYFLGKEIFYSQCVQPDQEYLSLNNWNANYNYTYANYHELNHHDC
The method in brief:
as §1

The target of a further assay is T2, ELK4 (Homo sapiens, UniProt P28324-2 1-405).
T2 sequence: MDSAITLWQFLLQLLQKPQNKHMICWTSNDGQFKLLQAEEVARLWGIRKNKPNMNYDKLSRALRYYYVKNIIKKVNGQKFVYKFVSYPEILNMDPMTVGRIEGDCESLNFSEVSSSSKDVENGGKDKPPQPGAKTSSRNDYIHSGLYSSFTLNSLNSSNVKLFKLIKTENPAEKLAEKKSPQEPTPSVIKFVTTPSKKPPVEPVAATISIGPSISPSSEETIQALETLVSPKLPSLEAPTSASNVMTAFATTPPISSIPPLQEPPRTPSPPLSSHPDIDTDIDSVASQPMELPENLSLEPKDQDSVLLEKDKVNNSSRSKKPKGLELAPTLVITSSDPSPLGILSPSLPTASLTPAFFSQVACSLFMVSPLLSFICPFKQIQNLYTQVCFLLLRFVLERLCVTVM
The method in brief: as §1

The next assay concerns the target T3, ETV2 (Homo sapiens, UniProt O00321 1-342).
T3 sequence: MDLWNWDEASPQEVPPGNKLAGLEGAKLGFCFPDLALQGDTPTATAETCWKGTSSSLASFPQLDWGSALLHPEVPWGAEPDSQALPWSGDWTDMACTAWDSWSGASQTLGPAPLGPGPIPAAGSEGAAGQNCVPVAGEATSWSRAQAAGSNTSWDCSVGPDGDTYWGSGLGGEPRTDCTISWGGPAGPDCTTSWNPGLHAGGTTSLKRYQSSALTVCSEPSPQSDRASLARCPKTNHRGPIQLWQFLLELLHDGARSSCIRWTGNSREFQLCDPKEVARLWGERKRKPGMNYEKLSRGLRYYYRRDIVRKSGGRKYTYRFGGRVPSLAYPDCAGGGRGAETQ
The method in brief:
as §1

The target in a further assay is T4, ERF (Homo sapiens, UniProt P50548 1-548).
T4 sequence: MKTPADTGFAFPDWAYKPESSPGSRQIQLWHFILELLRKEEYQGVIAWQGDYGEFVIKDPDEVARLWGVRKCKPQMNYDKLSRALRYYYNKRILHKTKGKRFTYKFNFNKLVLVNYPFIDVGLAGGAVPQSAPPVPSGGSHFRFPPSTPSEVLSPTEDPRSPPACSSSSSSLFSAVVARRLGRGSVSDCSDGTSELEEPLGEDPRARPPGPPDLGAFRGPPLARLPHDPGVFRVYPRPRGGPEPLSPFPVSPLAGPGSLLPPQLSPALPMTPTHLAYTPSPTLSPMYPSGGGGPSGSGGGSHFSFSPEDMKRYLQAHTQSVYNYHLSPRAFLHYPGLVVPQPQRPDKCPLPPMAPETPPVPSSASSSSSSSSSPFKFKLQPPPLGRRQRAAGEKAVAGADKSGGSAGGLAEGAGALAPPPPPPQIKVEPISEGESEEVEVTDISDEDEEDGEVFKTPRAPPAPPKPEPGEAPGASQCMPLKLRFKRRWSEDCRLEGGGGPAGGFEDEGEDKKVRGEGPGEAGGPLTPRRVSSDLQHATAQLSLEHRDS
The essentials:
as §1

The target of a further assay is SPIB (Homo sapiens, UniProt Q01892 1-262). The method in brief: as §1
A further assay concerns the target CRX (Homo sapiens, UniProt O43186 1-299). The method in brief: as §1
The next assay has as its target SPI1 (Homo sapiens, UniProt P17947 1-270). The essentials:
as §1

The target of another assay is T5, ELK3 (Homo sapiens, UniProt P41970 1-407).
T5 sequence: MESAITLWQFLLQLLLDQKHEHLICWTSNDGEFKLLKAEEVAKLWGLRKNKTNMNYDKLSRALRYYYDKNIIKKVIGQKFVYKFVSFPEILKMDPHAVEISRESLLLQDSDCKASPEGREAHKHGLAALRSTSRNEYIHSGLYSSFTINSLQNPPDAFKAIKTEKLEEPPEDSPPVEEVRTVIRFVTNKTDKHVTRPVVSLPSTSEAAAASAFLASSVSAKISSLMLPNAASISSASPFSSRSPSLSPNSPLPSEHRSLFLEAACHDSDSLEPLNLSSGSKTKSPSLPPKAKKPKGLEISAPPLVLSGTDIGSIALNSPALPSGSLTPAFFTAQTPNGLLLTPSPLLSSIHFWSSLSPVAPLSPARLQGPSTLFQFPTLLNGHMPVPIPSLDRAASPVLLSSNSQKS
The method in brief: as §1

In another assay the target is T6, FEV (Homo sapiens, UniProt Q99581 1-238).
T6 sequence: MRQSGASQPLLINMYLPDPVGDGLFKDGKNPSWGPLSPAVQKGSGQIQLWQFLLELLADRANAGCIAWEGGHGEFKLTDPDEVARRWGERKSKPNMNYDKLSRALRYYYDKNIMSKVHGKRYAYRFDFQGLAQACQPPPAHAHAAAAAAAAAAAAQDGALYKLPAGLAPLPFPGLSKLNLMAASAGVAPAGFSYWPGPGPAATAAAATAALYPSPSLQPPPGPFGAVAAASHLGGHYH
The essentials:
as §1

The target of a further assay is T7, ELF3 (Homo sapiens, UniProt P78545 1-371).
T7 sequence: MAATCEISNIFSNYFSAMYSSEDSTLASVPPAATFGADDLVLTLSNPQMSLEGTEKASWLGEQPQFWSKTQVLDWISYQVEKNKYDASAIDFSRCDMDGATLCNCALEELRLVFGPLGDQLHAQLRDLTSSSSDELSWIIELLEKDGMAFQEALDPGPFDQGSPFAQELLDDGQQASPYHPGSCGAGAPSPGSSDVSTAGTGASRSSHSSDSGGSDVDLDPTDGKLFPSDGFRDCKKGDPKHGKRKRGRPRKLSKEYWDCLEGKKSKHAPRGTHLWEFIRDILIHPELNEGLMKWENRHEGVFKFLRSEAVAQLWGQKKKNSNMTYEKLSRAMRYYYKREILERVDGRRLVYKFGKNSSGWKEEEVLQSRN
The essentials:
as §1

The next assay concerns the target T8, ETV3L (Homo sapiens, UniProt Q6ZN32 1-361).
T8 sequence: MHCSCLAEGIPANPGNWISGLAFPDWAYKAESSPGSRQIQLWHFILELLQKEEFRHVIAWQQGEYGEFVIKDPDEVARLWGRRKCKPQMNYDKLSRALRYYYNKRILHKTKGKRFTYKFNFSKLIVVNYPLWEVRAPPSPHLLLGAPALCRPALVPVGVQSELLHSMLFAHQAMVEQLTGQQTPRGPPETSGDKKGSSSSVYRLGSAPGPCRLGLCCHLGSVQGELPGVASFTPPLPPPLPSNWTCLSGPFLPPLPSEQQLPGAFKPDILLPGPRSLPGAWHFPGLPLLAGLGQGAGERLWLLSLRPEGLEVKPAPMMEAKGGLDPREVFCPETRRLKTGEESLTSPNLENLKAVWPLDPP
The method in brief: as §1

SPIB, sequence (Q01892 whole entry): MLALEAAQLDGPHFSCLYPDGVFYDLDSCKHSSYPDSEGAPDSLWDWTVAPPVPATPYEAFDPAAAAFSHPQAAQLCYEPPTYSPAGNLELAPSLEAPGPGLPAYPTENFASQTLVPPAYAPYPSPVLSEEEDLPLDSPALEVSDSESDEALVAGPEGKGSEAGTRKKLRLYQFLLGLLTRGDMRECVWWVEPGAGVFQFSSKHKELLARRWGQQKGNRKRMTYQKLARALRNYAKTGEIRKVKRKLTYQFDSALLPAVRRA
CRX, sequence (O43186 whole entry): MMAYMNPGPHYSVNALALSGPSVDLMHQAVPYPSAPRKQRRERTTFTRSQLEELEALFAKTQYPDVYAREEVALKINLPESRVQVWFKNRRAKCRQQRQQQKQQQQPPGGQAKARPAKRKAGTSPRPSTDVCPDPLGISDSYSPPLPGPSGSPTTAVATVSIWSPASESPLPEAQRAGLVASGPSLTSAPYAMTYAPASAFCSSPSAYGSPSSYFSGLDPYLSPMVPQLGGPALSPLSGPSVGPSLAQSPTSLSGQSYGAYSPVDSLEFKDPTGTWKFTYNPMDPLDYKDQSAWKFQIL
ELF1, sequence (P32519 whole entry, the tested form may be a part): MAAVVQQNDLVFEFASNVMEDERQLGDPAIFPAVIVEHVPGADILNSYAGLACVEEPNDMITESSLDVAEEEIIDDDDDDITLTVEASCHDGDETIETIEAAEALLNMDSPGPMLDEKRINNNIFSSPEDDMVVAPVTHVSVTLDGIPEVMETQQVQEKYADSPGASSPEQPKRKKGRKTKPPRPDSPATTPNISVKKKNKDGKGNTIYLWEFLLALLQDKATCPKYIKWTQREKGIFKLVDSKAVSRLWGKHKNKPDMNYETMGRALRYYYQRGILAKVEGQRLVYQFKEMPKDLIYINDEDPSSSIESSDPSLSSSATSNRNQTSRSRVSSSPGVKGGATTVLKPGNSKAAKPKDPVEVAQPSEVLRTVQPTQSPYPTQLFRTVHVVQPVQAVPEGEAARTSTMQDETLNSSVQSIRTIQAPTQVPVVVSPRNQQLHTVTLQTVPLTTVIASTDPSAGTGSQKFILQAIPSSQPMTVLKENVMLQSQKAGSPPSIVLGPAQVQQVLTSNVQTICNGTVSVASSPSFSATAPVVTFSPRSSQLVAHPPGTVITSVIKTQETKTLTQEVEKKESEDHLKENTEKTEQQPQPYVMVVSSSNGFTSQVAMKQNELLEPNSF

Take CGCTGT: the binding signal in the assay with ELF1 is 1.01 fold enrichment (6-mer frequency, TF over GST control); in the assay with SPIC, 1.1 fold enrichment (6-mer frequency, TF over GST control); in the assay with ELK4 it was 1.04 fold enrichment (6-mer frequency, TF over GST control); with ETV2 it was 1.01 fold enrichment (6-mer frequency, TF over GST control); in the assay with ERF, 1.12 fold enrichment (6-mer frequency, TF over GST control).
Regarding GCAGAT, the binding signal with SPIB is 1.02 fold enrichment (6-mer frequency, TF over GST control); with SPIC, 1 fold enrichment (6-mer frequency, TF over GST control); with ELK4, 1.04 fold enrichment (6-mer frequency, TF over GST control); in the assay with ETV2, 1.17 fold enrichment (6-mer frequency, TF over GST control); in the assay with CRX it was 1.21 fold enrichment (6-mer frequency, TF over GST control).
With GGCGTT, the binding signal in the assay with SPI1 was 1.03 fold enrichment (6-mer frequency, TF over GST control); with SPIB it was 1.05 fold enrichment (6-mer frequency, TF over GST control); with ELK3, 1.02 fold enrichment (6-mer frequency, TF over GST control); with FEV, 1.01 fold enrichment (6-mer frequency, TF over GST control); with SPIC it was 1.08 fold enrichment (6-mer frequency, TF over GST control); in the assay with ETV2, 1.13 fold enrichment (6-mer frequency, TF over GST control). Moreover, the binding signal is 1.1 fold enrichment (6-mer frequency, TF over GST control) with ELF3; 1.01 fold enrichment (6-mer frequency, TF over GST control) with ERF; 1.09 fold enrichment (6-mer frequency, TF over GST control) with ETV3L.
